Compound activity as filed in PubChem BioAssay.
aSyn 5UTR act: Activators working through SNCA 5'UTR binding (MLPCN); alpha-synuclein 5'UTR reporter, activators screen; activity score, % (tested at 7.5 µM), hits read low; AID 1814; 7.1% of 300,000 active; in the data active = activity score below about -60%
Starred values were filed as active, the others as inactive. These entries were drawn from the full list.

SMILES | aSyn 5UTR act
CCOC(=O)COc1cccc2c(=O)n(CC(=O)NCCc3ccccc3)ccc12 | -73*
Cc1ccc(NC(=O)NCc2ccc3c(c2)OCO3)cc1C | -79*
COc1ccc(NC(=O)CSc2ccccc2)cn1 | -86*
c1ccc(-c2cc(N3CCCCCC3)n[nH]2)cc1 | -74*
COCCCN=C(c1ccco1)n1c(=S)nc(-c2ccco2)n(CCCOC)c1=S | -88*
C/C=C/c1ccc(OCCn2nnc3ccccc32)c(OC)c1 | -115*
O=C1C(Cl)=C(Nc2cccc(O)c2)C(=O)N1Cc1ccccc1 | -69*
COc1ccc(-n2ncc3c(Nc4cccc(C)c4)ncnc32)cc1 | -202*
CCOc1ccc(N/C=C/C(=O)c2ccccc2)c([N+](=O)[O-])c1 | 87
O=C(NC(=S)Nc1cccc([N+](=O)[O-])c1)c1ccco1 | -113*
Cc1ccc2nc(Nc3nc(CSc4nc5ccccc5s4)cc(=O)[nH]3)nc(C)c2c1 | 61
COc1ccc(/C=N/c2c(-c3ccco3)nc3ccccn23)cc1OC | -64*
O=C(Nc1ccc(N2CCOCC2)c(Cl)c1)c1ccccc1F | -172*
Cc1ccc(CNC(=O)/C=C/c2cccs2)cc1 | -184*
Nc1nc2ccc(OC(F)(F)F)cc2s1 | -74*
Oc1c(Br)cc(C2N=C(c3ccccc3)NO2)cc1Br (stereo unspecified) | -65*
O=C(Nc1ccc(-c2nc3c(ccc4ccccc43)o2)cc1)c1ccco1 | -165*
COC(=O)c1cc(Cl)c(NC(=O)c2cc3ccccc3o2)cc1OC | -154*
CCc1ccc(NC(=O)c2noc3c2CCCCC3)cc1 | -182*
O=C(Nc1nc(-c2ccc(Cl)s2)cs1)c1ccco1 | -203*
CCC(=O)N1CCC(c2ccc(OC)cc2)=N1 | -75*
Cc1ccc(C2=CC(c3cccs3)n3nnnc3N2)cc1 (stereo unspecified) | -187*
COc1ccc(NC(=O)c2ccc3c(c2)N(C)CCS3)cc1 | -148*
CCOC(=O)C1CCN(C(=O)CCc2c(C)nc3cc(-c4ccccc4)nn3c2C)CC1 | 66
Cc1ccc(-c2ccc(SCC(=O)Nc3nonc3C)nn2)cc1 | -87*
SMILES | aSyn 5UTR act
Cc1ccc(NC2=CC(=O)C(=O)c3ccccc32)cc1 | 103
O=C(N/N=C/c1cccc(F)c1)NC1CCCCC1 | -76*
COc1ccc(Nc2cc(C)nc(N)n2)cc1 | -64*
CN(C)c1ccc(NC(=O)/C=C/c2ccccc2Cl)cc1 | -161*
COc1ccc(-c2cc(C(F)F)n3ncc(C(=O)N4CCc5ccccc54)c3n2)cc1 | 60
O=C(CN1CCC(NC(=O)c2cccc(F)c2)CC1)Nc1ccc(Br)cc1 | 68
Oc1ccc(Cl)cc1CNc1ccc(Br)cn1 | -142*
c1csc(C2=NNC(=NC3CCCCC3)SC2)c1 | -165*
COc1ccc(N)cc1-n1c(C)ccc1C | -118*
Cc1nc(-c2ccccc2)sc1-c1ccnn1C | -111*
COc1cc(OC)cc(C(=O)O/N=C(\N)c2cccc(C)c2)c1 | -81*
CCOc1ccc2nc(N3CCCC(C(=O)N4CCN(CC)CC4)C3)sc2c1 (stereo unspecified) | -96*
CC(=O)c1ccc(N(C(=O)Cc2c[nH]c3ccccc23)C(C(=O)NC2CCCCC2)c2cccs2)cc1 (stereo unspecified) | -84*
COc1ccc(OC)c(NS(=O)(=O)c2ccc(SC)cc2)c1 | -161*
N/C(=N\OC(=O)c1ccccc1Br)c1ccc([N+](=O)[O-])cc1 | -103*
CCOC(=O)C1(Cc2cccc(Cl)c2)CCCN(C(=O)c2ccnn2C)C1 (stereo unspecified) | -85*
Cc1ccc(-n2c(C)nn(CCOc3ccccc3)c2=O)cc1 | -104*
O=[N+]([O-])c1cc(C=Nc2ccc3ccccc3c2)ccc1Br | -119*
Cc1[nH]c2ccccc2c1C(=O)CSc1nc2ccccc2[nH]1 | -100*
c1csc(-c2noc(CN3CCc4sccc4C3)n2)c1 | -69*
COc1ccc(-c2nc(C#N)c(NCC3CCCO3)o2)cc1OC (stereo unspecified) | -74*
Cc1ccc(Nc2nc(CSc3nnnn3C)cs2)cc1 | -103*
O=C(COc1ncnc2ccccc12)c1ccc(Cl)cc1 | -204*
CCc1nonc1NC(=O)c1oc2ccccc2c1C | -75*
COc1ccc(S(=O)(=O)N2Cc3ccccc3CC2C(=O)Nc2nccs2)cc1 (stereo unspecified) | -158*
Oc1c(C=Nc2ccc(Cl)cn2)sc2ccccc12 | -180*
O=C(CSCCO)Nc1ccc(C23CC4CC(CC(C4)C2)C3)cc1 | -66*
CCOC(=O)c1ccc(-c2ccc(/C=C(\C#N)C(=O)NCC3CCCO3)o2)cc1 (stereo unspecified) | -85*
O=C(NCc1ccc(Cl)cc1Cl)Nc1ccccc1 | -91*
COc1ccc(NC(=O)/C(C#N)=C/c2ccc(Br)o2)cc1 | -66*
